Source: PubChem BioAssay (Tox21)
Inconclusive results are not listed. Entries that show only a call come without a potency. Active and inactive are the calls of the source. Unless noted, the call rests on the fitted dose curve.

Tests used:
[1] = qHTS assay to identify small molecule agonists of the sonic hedgehog signaling (Shh) pathway (AID 1259368);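 further: NIH/3T3-derived 3T3Gli1-Luc cells carrying a stable Gli1-driven firefly luciferase reporter; series mostly up to about 92 µM; nearly all actives have a fitted effect of over 15% in size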
Method in brief: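 Luminescence was read after 30 min at room temperature with luciferase reagent. Before that, 3T3Gli1-Luc cells (NIH/3T3 clone, stable Gli1-Luc reporter; 2,000/well) were exposed to compounds for 24 hr at 37C, 5% CO2, compounds being added 4 hr post-plating.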

[2] = qHTS assay to identify small molecule antagonists of the sonic hedgehog signaling (Shh) pathway (AID 1259369); further: nearly all actives have a fitted effect of over 45% in size; further: potency means the concentration at half of the fitted maximal effect
Method in brief: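 Antagonist mode: compound added to 3T3 Gli1-Luc cells followed by conditioned-medium stimulation, 24 h at 37 C, 5% CO2. Inhibition taken as loss of Gli1-driven luciferase luminescence.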

[3] = qHTS assay to identify small molecule agonists of the androgen receptor (AR) signaling pathway in the presence of an antagonist - cell viability counter screen (AID 1259379; active means well fitted curve in the direction sought with a large enough effect in the repeat runs; an effect the other way counts as inactive or inconclusive;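 further: MDA-kb2 human breast cancer cells carrying an MMTV luciferase reporter; series mostly up to about 92 µM; nearly all actives have a fitted effect of over 25% in size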)
Method in brief: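 Cytotoxicity counter-screen run in the same wells as the nilutamide-challenged (3.0 µM final) AR agonist assay in MDA-kb2 cells. Compounds tested at 15 concentrations for 16 h, 37 °C without CO2; CellTiter-Fluor fluorescence read.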

[4] = qHTS assay to identify small molecule agonists of the estrogen receptor beta (ER-beta) signaling pathway - cell viability counter screen (AID 1259380; active means well fitted curve in the direction sought with a large enough effect in the repeat runs; an effect the other way counts as inactive or inconclusive; further: nearly all actives have a fitted effect of over 30% in size; further: potency means the concentration at half of the fitted maximal effect)
Method in brief: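 Cell viability counter screen: CellTiter-Glo luminescence (30 min, room temperature) measured in the same wells as the beta-lactamase readout, after 16 hr compound exposure at 37C of ER-beta-bla HEK293T cells in 2% charcoal-stripped FBS medium.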

[5] = target: Androgen receptor (Homo sapiens) (UniProt P10275); assay: qHTS assay to identify small molecule agonists of the androgen receptor (AR) signaling pathway in the presence of an antagonist (AID 1259381); further: nearly all actives have a fitted effect of over 15% in size
Chain of Androgen receptor (Homo sapiens) (P10275 whole entry, looked up): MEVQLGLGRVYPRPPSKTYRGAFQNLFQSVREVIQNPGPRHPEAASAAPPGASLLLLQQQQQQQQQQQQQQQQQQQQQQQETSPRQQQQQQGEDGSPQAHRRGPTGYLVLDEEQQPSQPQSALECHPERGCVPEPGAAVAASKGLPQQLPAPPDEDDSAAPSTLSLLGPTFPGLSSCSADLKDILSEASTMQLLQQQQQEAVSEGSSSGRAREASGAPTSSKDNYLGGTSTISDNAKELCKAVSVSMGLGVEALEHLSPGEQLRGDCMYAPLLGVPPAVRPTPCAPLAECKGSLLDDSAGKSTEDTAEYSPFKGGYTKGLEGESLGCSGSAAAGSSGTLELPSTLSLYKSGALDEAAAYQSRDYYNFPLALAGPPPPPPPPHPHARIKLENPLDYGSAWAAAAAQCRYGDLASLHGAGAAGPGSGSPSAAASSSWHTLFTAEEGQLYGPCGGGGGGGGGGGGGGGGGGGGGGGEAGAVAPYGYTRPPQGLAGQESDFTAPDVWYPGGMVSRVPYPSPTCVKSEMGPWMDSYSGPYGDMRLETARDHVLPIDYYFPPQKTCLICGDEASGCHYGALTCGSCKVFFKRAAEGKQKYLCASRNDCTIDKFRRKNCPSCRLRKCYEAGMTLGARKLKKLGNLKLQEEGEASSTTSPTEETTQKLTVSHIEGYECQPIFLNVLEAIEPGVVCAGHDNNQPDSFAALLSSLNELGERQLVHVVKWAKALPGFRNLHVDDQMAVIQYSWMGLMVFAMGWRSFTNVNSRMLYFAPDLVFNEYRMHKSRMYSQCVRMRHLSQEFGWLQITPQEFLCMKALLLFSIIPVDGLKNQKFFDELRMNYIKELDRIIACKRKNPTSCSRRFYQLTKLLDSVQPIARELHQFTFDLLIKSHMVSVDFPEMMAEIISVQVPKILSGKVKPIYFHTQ
Method in brief: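 Agonist-mode confirmation run against 3.0 uM final nilutamide: compounds titrated at 15 concentrations onto MDA-kb2 MMTV-luciferase reporter cells. Luminescence measured with ONE-Glo following 16 hr incubation, 37C, 0% CO2.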

[6] = qHTS assay to identify small molecule antagonists of the estrogen receptor beta (ER-beta) signaling pathway - cell viability counter screen (AID 1259382; active means well fitted curve in the direction sought with a large enough effect in the repeat runs; an effect the other way counts as inactive or inconclusive;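 further: HEK293T cells carrying ER-beta-UAS-bla reporter stimulated with estradiol; series mostly up to about 92 µM; nearly all actives have a fitted effect of over 55% in size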)
Method in brief: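 Cytotoxicity was measured in the same wells by CellTiter-Glo luminescence after 30 min at room temperature. Cells were ER-beta-bla HEK293T in charcoal-stripped serum, given compound together with 1 nM E2 and incubated 16 h at 37C.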

[7] = target: Estrogen receptor (Homo sapiens) (UniProt P03372); assay: qHTS assay to identify small molecule agonists of the estrogen receptor alpha (ER-alpha) signaling pathway in the presence of an antagonist (AID 1259383); further: top concentration of the series differs between compounds; nearly all actives have a fitted effect of over 15% in size
Chain of Estrogen receptor (Homo sapiens) (P03372 whole entry, looked up): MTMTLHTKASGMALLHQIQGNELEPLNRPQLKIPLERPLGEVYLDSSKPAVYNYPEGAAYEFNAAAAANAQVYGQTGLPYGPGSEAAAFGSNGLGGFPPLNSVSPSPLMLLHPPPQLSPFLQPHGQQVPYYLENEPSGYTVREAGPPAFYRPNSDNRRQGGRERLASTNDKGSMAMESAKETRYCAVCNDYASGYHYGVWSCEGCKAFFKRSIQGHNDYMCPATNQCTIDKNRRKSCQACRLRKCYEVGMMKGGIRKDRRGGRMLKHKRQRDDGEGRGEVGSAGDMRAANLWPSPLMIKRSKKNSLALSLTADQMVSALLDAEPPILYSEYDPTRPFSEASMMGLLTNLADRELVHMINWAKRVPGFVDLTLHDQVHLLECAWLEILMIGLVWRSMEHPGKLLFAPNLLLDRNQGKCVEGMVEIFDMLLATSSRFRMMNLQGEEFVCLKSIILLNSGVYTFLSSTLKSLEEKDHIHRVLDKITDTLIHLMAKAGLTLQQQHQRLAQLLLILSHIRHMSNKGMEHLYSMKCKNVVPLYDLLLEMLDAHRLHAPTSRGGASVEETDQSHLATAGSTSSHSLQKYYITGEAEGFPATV
Method in brief: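 Agonist-mode confirmation run in the presence of 10.0nM (final) ICI-182,780 antagonist. The reporter was ERE-driven luciferase in VM7Luc4E2 cells, grown in charcoal-stripped serum. Cells were exposed to 15-concentration compound series for 22hr, then ONE-Glo luminescence was read.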

[8] = qHTS assay to identify small molecule agonists or antagonists of the thyroid stimulating hormone receptor (TSHR) signaling pathway - wild type cell line counter screen (AID 1259384)
Method in brief: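 Counter screen in untransfected Hek293: compounds (15-point titration, triplicate) plus phosphodiesterase inhibitor Ro20-1724 added after 18 h plating; 30 min RT. Intracellular cAMP via competitive d2/cryptate immunoassay, 1 h incubation.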

[9] = target: Estrogen receptor beta (Homo sapiens) (UniProt Q92731); assay: qHTS assay to identify small molecule agonists of the estrogen receptor beta (ER-beta) signaling pathway (AID 1259377; active means well fitted activation curve with a large enough effect in the signal ratio in the repeat runs, not every such curve was filed as active; the % refers to the signal ratio)
Chain of Estrogen receptor beta (Homo sapiens) (Q92731 whole entry, looked up, the tested form may be a part): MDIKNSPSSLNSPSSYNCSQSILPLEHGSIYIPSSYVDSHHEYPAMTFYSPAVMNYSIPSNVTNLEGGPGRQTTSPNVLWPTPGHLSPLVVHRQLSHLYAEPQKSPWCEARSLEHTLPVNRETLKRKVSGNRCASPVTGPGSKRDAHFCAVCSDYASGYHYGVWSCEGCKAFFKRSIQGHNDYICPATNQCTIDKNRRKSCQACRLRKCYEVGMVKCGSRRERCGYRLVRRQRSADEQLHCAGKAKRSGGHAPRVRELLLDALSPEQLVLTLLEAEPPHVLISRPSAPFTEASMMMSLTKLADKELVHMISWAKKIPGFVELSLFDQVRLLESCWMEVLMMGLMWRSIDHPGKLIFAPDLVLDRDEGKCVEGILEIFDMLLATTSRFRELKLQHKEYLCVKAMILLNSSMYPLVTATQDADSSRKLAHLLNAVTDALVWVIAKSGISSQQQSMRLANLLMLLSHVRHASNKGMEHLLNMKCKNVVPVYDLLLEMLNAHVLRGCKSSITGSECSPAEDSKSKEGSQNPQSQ
Method in brief: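 Agonist mode cell assay in GripTite HEK293T cells expressing an ER-beta fusion that drives beta-lactamase from an Upstream Activator Sequence; 16 hr compound exposure at 37C, then 2 h LiveBLAzer B/G FRET substrate at room temperature, fluorescence read-out.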

[10] = target: Estrogen receptor beta (Homo sapiens) (UniProt Q92731); assay: qHTS assay to identify small molecule antagonists of the estrogen receptor beta (ER-beta) signaling pathway (AID 1259378; active means well fitted inhibition curve with a large enough effect in the signal ratio in the repeat runs, not every such curve was filed as active; the % refers to the signal ratio; further: potency means the concentration at half of the fitted maximal effect)
Method in brief: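 Antagonist mode: compounds added to beta-lactamase reporter HEK293T ER-beta-UAS cells stimulated with E2 (1nM final), 16 hr at 37C. LiveBLAzer B/G FRET substrate, 2 hours room temperature, fluorescence read-out.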

Row | SMILES | Potency [1] | Potency [2] | Potency [3] | Potency [4] | Potency [5] | Potency [6] | Potency [7] | outcome [8] | Potency [9] | Potency [10]
1 | O=[N+]([O-])c1cccc(S(=O)(=O)NCCNS(=O)(=O)c2cccc([N+](=O)[O-])c2)c1 | inactive | inactive | inactive | inactive | inactive | inactive | inactive | – | – | –
2 | N#C[C@@H]1C[C@@H]2C[C@@H]2N1C(=O)[C@@H](N)C12CC3CC(CC(O)(C3)C1)C2 | inactive | inactive | inactive | inactive | – | inactive | inactive | inactive | – | –
3 | Nc1c(I)cc(I)c(C(=O)N(CCC(=O)O)c2ccccc2)c1I | inactive | inactive | inactive | inactive | inactive | inactive | – | – | – | –
4 | Cc1ccc(Nc2nccc(N(C)c3ccc4c(C)n(C)nc4c3)n2)cc1S(N)(=O)=O | inactive | 1.88 µM (active) | – | – | inactive | inactive | inactive | – | inactive | –
5 | ON(Cc1ccccc1)Cc1ccccc1 | inactive | inactive | inactive | inactive | inactive | inactive | inactive | inactive | – | –
6 | CNC(=O)N(c1ccccc1)c1ccccc1 | inactive | 6.89 µM (active) | inactive | inactive | inactive | inactive | inactive | inactive | – | –
7 | C[C@@H]1C[C@H]2[C@@H]3CCC4=CC(=O)C=C[C@]4(C)[C@@]3(F)[C@@H](O)C[C@]2(C)[C@@]1(O)C(=O)CO | inactive | 0.492 µM (active) | inactive | inactive | – | inactive | – | – | – | –
8 | CCOC(=O)c1ccccc1OC | inactive | inactive | inactive | inactive | – | inactive | – | inactive | – | inactive
9 | O=C(C(=O)c1ccccc1)c1ccccc1 | inactive | inactive | inactive | inactive | – | inactive | – | – | – | –
10 | CC1=CC(=O)CC(C)(C)C1(O)/C=C/C(C)=C\C(=O)O (configuration not stated) | inactive | inactive | inactive | inactive | – | inactive | – | – | – | –
11 | O=C(NCCCN1CCOCC1)c1ccc(Cl)cc1 | inactive | inactive | inactive | inactive | – | inactive | inactive | inactive | – | –
12 | CCCCC(=O)O[C@]1(C(=O)CO)CC[C@H]2[C@@H]3CCC4=CC(=O)CC[C@]4(C)[C@H]3[C@@H](O)C[C@@]21C | inactive | inactive | inactive | inactive | – | inactive | inactive | inactive | – | –
13 | COc1cc2c(cc1OC)-c1cc(=Nc3c(C)cc(C)cc3C)n(C)c(=O)n1CC2 | inactive | 0.596 µM (active) | inactive | inactive | inactive | inactive | inactive | inactive | – | –
14 | c1ccc(COCc2ccccc2)cc1 | inactive | inactive | inactive | inactive | – | inactive | inactive | – | – | –
15 | COC(=O)c1cc(S(N)(=O)=O)ccc1OC | inactive | inactive | inactive | inactive | inactive | inactive | inactive | inactive | – | –
16 | OCC1CC=CCC1 (configuration not stated) | inactive | inactive | inactive | inactive | inactive | – | – | inactive | – | –
17 | CC(C)C(=O)O | inactive | inactive | inactive | inactive | – | inactive | inactive | – | – | –
18 | O=C(O)c1cccnc1C(=O)O | inactive | inactive | inactive | inactive | – | inactive | inactive | inactive | – | –
19 | O=C(O)Cc1ccc(-c2ccccc2)cc1 | inactive | inactive | inactive | inactive | inactive | inactive | inactive | – | – | –
20 | COc1cc2ncnc(Nc3ccc(F)c(Cl)c3)c2cc1OCCCN1CCOCC1 | inactive | 15 µM (active) | – | 6.68 µM (active) | inactive | – | inactive | inactive | – | 7.5 µM (active)
21 | CCn1nc(C)c2c1C(=O)NCC(c1ccc(O)cc1)=N2 | inactive | 0.0122 µM (active) | inactive | inactive | – | inactive | – | inactive | – | inactive
22 | CCCCCCCC/C=C\CCCCCCCC(=O)OC | inactive | inactive | inactive | inactive | – | inactive | – | – | – | inactive
23 | C=C(C)C(=O)OCCOC(=O)CC(C)=O | inactive | inactive | – | inactive | – | – | – | – | – | inactive
24 | CCCCCCCCCCCC[N+](C)(C)CCCS(=O)(=O)[O-] | inactive | inactive | – | – | – | inactive | inactive | inactive | inactive | –
25 | Nc1ccc(S(=O)(=O)O)c(N)c1 | inactive | inactive | inactive | inactive | – | inactive | inactive | inactive | – | –
26 | COc1cc2[nH]c(=O)[nH]c(=O)c2cc1OC | inactive | inactive | inactive | inactive | – | inactive | inactive | inactive | – | –
27 | O=C(O)c1ccccc1NCCc1ccccc1 | inactive | inactive | inactive | inactive | inactive | inactive | – | inactive | – | –
28 | CCCCC(CC)CNCC(CC)CCCC (configuration not stated) | inactive | inactive | inactive | inactive | – | inactive | – | – | – | –
